Compound activity deposited in PubChem BioAssay by Sanford-Burnham Center for Chemical Genomics.
The list is not random: actives were taken first. Their share in the collection is about 2.6%.
PABP FP inh = PABP poly(A) RNA binding inhibitors, primary screen, biochemical, fluorescence polarization, uHTS; Polyadenylate-binding protein 1 (Homo sapiens), P11940; calls only at 35 µM; 1% of 290,000 active;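 also: calls also rest on retests at 20 µM and on dose response follow-up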
PHOSPHO1 inh = PubChem AID 1565; Phosphoethanolamine/phosphocholine phosphatase (Homo sapiens), Q8TCT1; recombinant PHOSPHO1, absorbance phosphatase assay; inhibition, % at 13.3 µM; 1.1% of 290,000 active; in the data active = inhibition above about 60%
eIF4H FP inh = human eIF4H binding inhibitors, primary screen, translation initiation inhibitor project, biochemical, uHTS, fluorescence polarization. Eukaryotic translation initiation factor 4H (Homo sapiens), Q15056. AID 2012, 2009. 0.94% of 290,000 active. eIF4H fluorescence polarization binding assay. inhibition, % at 35 µM;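 also: calls also rest on retests at 20 µM and on dose response follow-up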
APOBEC3G inh = APOBEC3G DNA deaminase inhibitors, primary screen, biochemical, fluorescence, single-stranded DNA substrate, uHTS; DNA dC->dU-editing enzyme APOBEC-3G (Homo sapiens), Q9HC16; recombinant A3G, ssDNA deamination FAM/TAMRA fluorescence; inhibition, % at 20 µM; 0.28% of 330,000 active; AID 493012, 2011;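 active = inhibition of at least 40% at 20 µM, with no more than 30% in the related APOBEC3A deaminase screen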
Target sequence (Q9HC16 whole entry, looked up): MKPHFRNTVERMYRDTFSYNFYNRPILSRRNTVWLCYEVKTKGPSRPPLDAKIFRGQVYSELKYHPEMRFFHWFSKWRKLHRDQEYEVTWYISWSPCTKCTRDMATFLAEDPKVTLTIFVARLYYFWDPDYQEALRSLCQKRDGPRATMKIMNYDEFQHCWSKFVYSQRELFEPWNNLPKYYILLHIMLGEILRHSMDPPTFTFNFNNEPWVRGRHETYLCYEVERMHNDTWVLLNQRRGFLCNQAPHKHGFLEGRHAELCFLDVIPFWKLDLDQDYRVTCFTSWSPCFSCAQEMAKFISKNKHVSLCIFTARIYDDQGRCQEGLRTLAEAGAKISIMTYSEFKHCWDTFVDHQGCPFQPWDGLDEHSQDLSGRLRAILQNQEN
APOBEC3A inh = APOBEC3A ssDNA deaminase inhibitors, primary screen, selectivity assay for APOBEC3G inhibitor project, biochemical, FAM/TAMRA oligo cleavage fluorescence; DNA dC->dU-editing enzyme APOBEC-3A (Homo sapiens), P31941; recombinant A3A, FAM/TAMRA ssDNA deamination fluorescence; inhibition, % at 20 µM; 0.41% of 330,000 active; AID 493011, 2011;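 active = at least 40% inhibition at 20 µM here, with at most 30% in a related deaminase screen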
Target sequence (P31941 whole entry, looked up): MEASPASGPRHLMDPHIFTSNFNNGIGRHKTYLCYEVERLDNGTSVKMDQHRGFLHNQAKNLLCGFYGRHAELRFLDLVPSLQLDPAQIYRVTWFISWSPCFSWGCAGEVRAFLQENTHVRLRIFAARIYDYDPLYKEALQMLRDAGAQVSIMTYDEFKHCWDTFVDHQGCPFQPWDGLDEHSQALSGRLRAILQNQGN
PABP1 MLLE inh = inhibitors of PABP1 MLLE–PAM2 peptide binding, primary screen, biochemical, fluorescence polarization, FITC-PAM2, GST-MLLE; inhibition, % at 20 µM; 0.36% of 360,000 active; Polyadenylate-binding protein 1 (Homo sapiens), P11940; AID 588489, 2011; in the data active = inhibition above about 35%, passing the limit was not always enough
Of the large screens only hits and unclear results are named; the others gave an inactive call. Unless noted, no rule for the calls is given here.

O=C(Nc1ccccc1)N(C1=NCCC1)c1ccccc1	none
CCn1c(/C=C/c2ccccc2)nc2ccccc21	none
Cc1ccc(C)n1Cc1ccc(C(=O)O)cc1	PABP FP inh active, eIF4H FP inh 93
Cc1nnc(SCC(=O)Nc2ccc(N3CCOCC3)cc2)n1-c1ccccc1	PHOSPHO1 inh 63.8
COc1ccc(OC)c(S(=O)(=O)N2CCN(C(=O)CCc3ccccc3)CC2)c1	none
Cc1cccc(C(=O)NCC(=O)OCc2cc(=O)n3ccsc3n2)c1	none (no result: PABP FP inh, PHOSPHO1 inh, eIF4H FP inh)
COc1ccccc1OCC(=O)NNC(=O)CCCC(=O)NNC(=O)COc1ccccc1OC	none
CCC[N+]1(CC#CC(O)(c2ccccc2)C2CCCCC2)CCCCC1 (stereo not given)	none
Cc1ccc(-c2cc(-c3ccccc3)c(C#N)c(N)n2)o1	PABP FP inh active, eIF4H FP inh inconclusive
c1coc(-c2nnc3sc(C4CCCCC4)nn23)c1	PHOSPHO1 inh 71.9
Cc1sc2ncnc(Nc3ccc(N4CCOCC4)cc3)c2c1-c1ccccc1	PABP FP inh active, eIF4H FP inh inconclusive
O=C(OCC(=O)C12CC3CC(CC(C3)C1)C2)c1ccc(O)cc1	none (no result: PABP FP inh, PHOSPHO1 inh, eIF4H FP inh)
CC(=O)Nc1ccc(S(=O)(=O)Nc2nc3ccccc3nc2Nc2ccc(O)c(C(=O)O)c2)cc1	none
Cn1ncc(Cl)c1C(=O)N1CCN(c2ncccn2)CC1	PHOSPHO1 inh 63
CCCOc1ccc(C(=O)NNC(=S)NC(=O)c2cc(-c3ccc(Cl)cc3)nc3ccccc23)cc1	PABP1 MLLE inh 39.1
O=C(Nc1ccc(C(=O)O)cc1)/C(=C\c1ccc([N+](=O)[O-])cc1)NC(=O)c1ccco1	none (no result: PABP FP inh, PHOSPHO1 inh, eIF4H FP inh, APOBEC3G inh, APOBEC3A inh)
O=C(NNC(=O)c1ccc2ccccc2c1)c1cccc(Br)c1	none (no result: PABP FP inh, PHOSPHO1 inh, eIF4H FP inh, APOBEC3G inh, APOBEC3A inh)
Cc1ccc(S(=O)(=O)CC(=O)c2cc(C)c(O)c(C)c2)cc1	PABP FP inh active, eIF4H FP inh 2.8
O=C1Nc2cc(Cl)cnc2N2CCCC12 (stereo not given)	eIF4H FP inh 61
COc1ccc(S(=O)(=O)N(C)C[C@@H]2OCc3cnnn3CCCC(=O)N([C@@H](C)CO)C[C@@H]2C)cc1	none (no result: PABP FP inh, PHOSPHO1 inh, eIF4H FP inh, APOBEC3G inh, APOBEC3A inh)
Cc1ccc(S(=O)(=O)N(CC(=O)c2ccccc2)C(=O)N2CCN(C)CC2)cc1	none (no result: PABP FP inh, PHOSPHO1 inh, eIF4H FP inh)
CCN1CCN(c2ccc(S(=O)(=O)N3CCOCC3)cc2NC(=O)/C=C/c2ccc(C)cc2)CC1	none (no result: PABP FP inh, PHOSPHO1 inh, eIF4H FP inh)
CCCCCn1c(C)c2c(OCC)cccc(=O)c2c1C	none
CC1(c2nnc(Cc3ccccc3)o2)CC(c2c(Cl)cccc2Cl)=NO1 (stereo not given)	none (no result: PABP FP inh, PHOSPHO1 inh, eIF4H FP inh)
CCn1c(COc2ccc(C)cc2)nnc1SCc1nc2ccccc2[nH]1	PHOSPHO1 inh 94
Nc1ccc(Br)c2c1C(=O)c1ccccc1C2=O	none (no result: PABP1 MLLE inh)
Cc1cccc(COC(=O)C(Cc2ccccc2)NC(N)=O)c1 (stereo not given)	none
COc1ccc(-n2c(-c3cnccn3)n[nH]c2=S)cc1	PHOSPHO1 inh 94
CCn1cc(/C=C(\NC(=O)c2ccccc2)C(=O)NCCN2CCOCC2)c2ccccc21	none (no result: PABP FP inh, PHOSPHO1 inh, eIF4H FP inh, APOBEC3G inh, APOBEC3A inh)
CCNC(=O)C(=O)Nc1cc2c3c(c1)CCC(=O)N3CCC2	PHOSPHO1 inh 65
CCOC(=O)c1cc(S(=O)(=O)NCc2ccc3c(c2)OCO3)cn1C	PHOSPHO1 inh 61.6
C[C@H](CO)N1C[C@H](C)[C@@H](CN(C)C(=O)Nc2ccc(C(F)(F)F)cc2)Oc2c(NS(=O)(=O)c3ccccc3)cccc2C1=O	none (no result: PABP FP inh, PHOSPHO1 inh, eIF4H FP inh)
O=C(CCc1ccccc1)OCCOC(=O)CCc1ccccc1	none
COC(=O)c1c(NC(=O)c2ccc(C)o2)sc2c1CCCCC2	PABP1 MLLE inh 36.7
CN(C(=O)COC(=O)c1ccc(=O)n(Cc2ccccc2)n1)C1CCCCC1	none (no result: PABP FP inh, PHOSPHO1 inh, eIF4H FP inh)
CC(C)CN1CCC(=O)N(CCN=[N+]=[N-])CC1	none
CCC(=O)Nc1cc2nn(-c3ccc(C)cc3)nc2cc1C	PHOSPHO1 inh 63
CN(c1ccccc1)S(=O)(=O)c1nnc(NC(=O)C2CCCCC2)s1	PHOSPHO1 inh 70
O=C1C/C(=C\c2c(F)cccc2Cl)N2CCC1CC2	none
COc1ccc(-c2cc(C(=O)N3CCCC(C(F)(F)F)C3)c3ccccc3n2)cc1OC (stereo not given)	none (no result: PABP FP inh, PHOSPHO1 inh, eIF4H FP inh)
COC(=O)c1cc(NC(=O)c2ccccc2)c(=O)oc1C/C=N\OCc1ccc(Cl)cc1Cl	PABP FP inh active, eIF4H FP inh 72
CC[n+]1c(/C=C(/C)SC)sc2ccccc21	PABP1 MLLE inh 46
CC(=O)c1c(C)[nH]c(C(=O)CN(C)CC(=O)Nc2ccccc2Cl)c1C	none (no result: PABP FP inh, PHOSPHO1 inh, eIF4H FP inh)
CCOc1ccccc1-n1c(=S)sc2c(=O)n(-c3ccc(C)cc3)c(=S)[nH]c21	PABP FP inh active, eIF4H FP inh active
Cc1ccc2c(c1)C(c1ccccc1)N(C(=O)c1cccc([N+](=O)[O-])c1)CC(=O)N2 (stereo not given)	none (no result: PHOSPHO1 inh)
CCN1C/C(=C/c2sccc2C)c2nc3ccccc3c(C(=O)O)c2C1	PABP FP inh active, eIF4H FP inh 72
O=C1/C(=C/c2ccccc2F)SC(=S)N1CCC(=O)N1CCCCC1CCO (stereo not given)	PHOSPHO1 inh 64 (no result: PABP FP inh, eIF4H FP inh)
CCCCCCCN(c1ccccc1)[C@@H]1C[C@H]2CCCC(=O)N3CC[C@@H](C1)[C@@H]23	none (no result: PABP FP inh, PHOSPHO1 inh, eIF4H FP inh, APOBEC3G inh, APOBEC3A inh)
CCc1ccc(/C=C2\CN(CC)Cc3c2nc2ccccc2c3C(=O)O)cc1	PABP FP inh inconclusive, eIF4H FP inh inconclusive
O=C(C[n+]1cc(Br)cc2ccccc21)c1ccc(Cl)cc1	PABP FP inh inconclusive, eIF4H FP inh inconclusive
CCN(c1ccccc1)S(=O)(=O)c1cc(C(=O)O)ccc1C	PABP FP inh active, eIF4H FP inh 53
COc1cc(C(=O)NCc2ccncc2)cc(OC)c1OC	none
COC(=O)c1ccc(=O)c2nc3/c(=C/O)c(O)cc(=O)c3[nH]c12	PABP FP inh active, eIF4H FP inh 85 (no result: APOBEC3G inh, APOBEC3A inh)
Cc1ccc(S(=O)(=O)N2CCCCC2)cc1C(=O)Nc1ccc(S(=O)(=O)Nc2ncccn2)cc1	PABP FP inh inconclusive, eIF4H FP inh inconclusive
O=C1NC(=S)N/C1=C/c1cc([N+](=O)[O-])ccc1O	PHOSPHO1 inh 82
COc1cccc(C(O)c2ncc(-c3cccc(C(F)(F)F)c3)[nH]2)c1 (stereo not given)	none (no result: PABP FP inh, PHOSPHO1 inh, eIF4H FP inh, APOBEC3G inh, APOBEC3A inh)
O=C(NNC(=O)c1cc2ccccc2oc1=O)c1ccccc1[N+](=O)[O-]	none
Cc1sc2nc3ccc(NCc4ccco4)nn3c(=O)c2c1C	PABP1 MLLE inh 41
O=C1CSC2(N1)C1CC3CC(C1)CC2C3 (stereo not given)	none
Oc1c(N=Nc2nn[nH]n2)ccc2ccccc12	PABP1 MLLE inh 47 (no result: PABP FP inh, PHOSPHO1 inh, eIF4H FP inh, APOBEC3G inh, APOBEC3A inh)
